# IL1B secr inh = qHTS for Inhibitors of Inflammasome Signaling: IL-1-beta AlphaLISA Primary Screen; THP-1 LPS/ATP IL-1B secretion, AlphaLISA, 16 h; hits give low values; AID 743279, 2014; activity change, % at 57.5 µM; hit rate 4.7% among 360,000; in the data active means activity change below about -50%; inconclusive means mostly about -30% to -49%; further: on the % scale 0 is the no-effect control and ±100 the full control effect
#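 THP-1 cells pretreated 1 hr with compounds (up to 57.5 uM final), then stimulated with LPS (250 ng/mL final) plus ATP (1.25 mM final); secreted IL-1B measured by AlphaLISA after 16 hr, decreased signal indicating inhibition.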
# DT40 TDP1 CPT = qHTS for Inhibitors of human tyrosyl-DNA phosphodiesterase 1 (TDP1): qHTS in cells in presence of CPT | chicken DT40 Tdp1-/-;hTDP1 cells + 20 nM CPT, ATP luminescence, 48 h | Potency, µM (doses to about 46.2 µM), for the others: at the highest dose activity change, negative = growth inhibition, actives largely listed as inhibitors | hit rate 12% among 420,000; further: potency means the concentration at half of the fitted maximal effect; on the % scale 0 is the no-effect control and ±100 the full control effect; nearly all actives have a fitted effect of over 55% in size
#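 Cell growth measured by CellTiter-Glo luminescence after a minimum 48 h, 37 C compound exposure with 20 nM CPT in Tdp1-knockout DT40 cells stably expressing hTDP1, seeded 400/well; qHTS titration format.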
# HepG2 viability = qHTS for Inhibitors of TGF-b: Cytotox Counterscreen; Potency, µM (highest dose often 46.1 µM), for the others: at the top dose activity change, negative = cytotoxicity, most hits filed as cytotoxic; hit rate 0.76% among 410,000; HepG2 CAGA-GFP viability, ATP luminescence, 18 h; AID 588856, 2011; further: potency means the concentration at half of the fitted maximal effect
#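 CellTiter-Glo luminescence gave cytotoxicity after 18 hours at 37 degrees C. The cells were HepG2 CAGA-GFP in 1% FBS DMEM, stimulated with 500 pg/mL TGF-beta after compound addition. %Activity was normalised to no-cell wells (complete cell-killing) and DMSO (no toxicity), and curves were fitted and classified.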
# TGFb inhibitor = qHTS for Inhibitors of TGF-b; HepG2 CAGA-GFP TGF-b/SMAD3 reporter, GFP fluorescence, 18 h; TGF-beta stimulated, 500 pg/mL final; Potency, µM (highest dose often 46.1 µM), for inactives: top-dose activity, negative = inhibition, most hits filed as inhibitors; hit rate 1.2% among 410,000; AID 588855, 2011; further: potency means the concentration at half of the fitted maximal effect; on the % scale 0 is the no-effect control and ±100 the full control effect; nearly all actives have a fitted effect of over 65% in size
#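 Read-out: total well GFP (ex488/em500-530) summed from mean per-cell fluorescence. Cells: HEPG2 CAGA-GFP, 1% FBS DMEM, 18 h at 37 degrees C with 500 pg/mL final TGF-beta. Unstimulated wells served as the full-inhibition control; stimulated DMSO wells = 0%.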
# DT40 TDP1 no CPT = qHTS for Inhibitors of human tyrosyl-DNA phosphodiesterase 1 (TDP1): qHTS in cells in absence of CPT. hit rate 15% among 420,000. Potency, µM (top dose mostly 46.2 µM), without a hit: at the highest dose activity change, negative = growth inhibition, actives largely listed as inhibitors. DT40 Tdp1-/- hTDP1 cells, no CPT, ATP luminescence, 48 h; further: potency means the concentration at half of the fitted maximal effect; on the % scale 0 is the no-effect control and ±100 the full control effect; nearly all actives have a fitted effect of over 55% in size
#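 Camptothecin absent (DMSO only). Human TDP1-complemented DT40 knockout cells, 400 cells/well, 37 °C for minimum 48 hr; ATP measured via CellTiter-Glo, 30 min dark incubation, luminescence.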
# TDP1 block = qHTS Assay for Inhibitors of Tyrosyl-DNA Phosphodiesterase (TDP1) | recombinant TDP1, AlphaScreen DNA substrate cleavage | Potency, µM (titrated, usually from 130 µM), without a hit: at the highest dose activity change, negative = inhibition, actives largely listed as inhibitors | hit rate 0.28% among 350,000; further: potency means the concentration at half of the fitted maximal effect; on the % scale 0 is the no-effect control and ±100 the full control effect; nearly all actives have a fitted effect of over 40% in size
# Target sequence (Q9NUW8 whole entry, looked up): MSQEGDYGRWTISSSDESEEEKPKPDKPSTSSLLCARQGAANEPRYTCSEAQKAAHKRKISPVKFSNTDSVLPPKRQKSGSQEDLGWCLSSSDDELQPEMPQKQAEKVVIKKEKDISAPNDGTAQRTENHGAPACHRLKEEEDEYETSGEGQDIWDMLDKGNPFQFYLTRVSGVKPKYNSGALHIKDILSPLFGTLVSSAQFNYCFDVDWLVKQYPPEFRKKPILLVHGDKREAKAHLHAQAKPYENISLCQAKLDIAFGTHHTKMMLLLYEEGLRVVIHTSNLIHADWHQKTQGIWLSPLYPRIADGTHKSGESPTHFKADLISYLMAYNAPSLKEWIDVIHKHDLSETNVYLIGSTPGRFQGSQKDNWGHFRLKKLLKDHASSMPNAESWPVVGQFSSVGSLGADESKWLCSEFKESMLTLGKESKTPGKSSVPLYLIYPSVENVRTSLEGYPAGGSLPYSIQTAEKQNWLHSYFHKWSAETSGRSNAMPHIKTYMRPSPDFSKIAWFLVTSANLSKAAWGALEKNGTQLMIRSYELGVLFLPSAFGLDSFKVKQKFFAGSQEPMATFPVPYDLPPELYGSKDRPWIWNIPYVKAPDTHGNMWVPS
#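 Compounds were preincubated with Tdp1 (1 nM final) for 15 min at room temperature before substrate (15 nM final) started a 5 min reaction; beads (10 ug/ml final) were then added for 10 min before AlphaScreen detection.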
# * = called active by the depositor; i = inactive; ? = inconclusive; . = no result shown; ! = a repeat was not active; [ ] = another dose, or the depositor's remark. Compounds with a hit are over-represented: about 18% of the library has one in this group of screens. Unless noted, the call rests on the fitted dose curve; in most records, active means well fitted curve in the direction sought with a large enough effect; inconclusive means small, poorly fitted or top-dose-only effect, or another doubt; inactive means no such curve, though single readings can be large; an effect the other way counts as inactive or inconclusive.
SMILES,IL1B secr inh,DT40 TDP1 CPT,HepG2 viability,TGFb inhibitor,DT40 TDP1 no CPT,TDP1 block
CCOC(=O)C[C@H]1c2ccccc2S(=O)(=O)N1c1cccc(OC)c1,19,?,19%,-7%,?,.
COc1cccc(NC(=O)C2=C(C)C(=O)OC23CCN(C(C)=O)CC3)c1,.,-1%,-9%,0%,-5%,2%
COC(=O)C1=C(C)N(Cc2ccccc2)C(=NCc2cccc(Cl)c2)N[C@H]1c1cccc(F)c1,?,2.6µM*,-107%,?,3.7µM*,4%
CSc1ccc(/C=C/C(=O)OCC(=O)NC2CC2)cc1,0,?,-21%,-6%,-17%,0%
CC(C)c1ccc(NC(=O)c2cnn3c(C(F)F)cc(-c4ccccc4)nc23)cc1,.,?,-1%,-6%,?,-1%
Cc1ccc(C)c2sc(N3CCN(C(=O)c4ccc([N+](=O)[O-])o4)CC3)nc12,-103*,8.2µM*,-47%,-15%,?,-5%
CC(C)CNC(=S)NC(=O)c1ccc(F)cc1,1,18µM*,-31%,0%,?,1%
Cc1ccc(NC(=O)c2c(NC(=O)c3ccco3)sc3c2CCC(C(C)(C)C)C3)c(C)c1 (stereo unspecified),.,-4%,-31%,0%,3%,.
COc1ccc(C2Nc3ccccc3C(=O)N2Cc2ccccc2)cc1COc1ccc(Cl)cc1 (stereo unspecified),.,.,.,.,.,-1%
CCN(CC1CCCN(CCc2cccc(OC)c2)C1)C(=O)c1ccoc1C (stereo unspecified),i,?,2%,-25%,-26%,3%
CCCCCCn1c(=O)n2n(c1=O)[C@@H]1CN(S(=O)(=O)c3ccc(C)cc3)C[C@]1(O)[C@@H](OC(=O)NCC1CCCCC1)C2,?,?,-118%,?,16µM*,.
Cc1cc(OCc2nc3ccccc3s2)ccc1N,.,-5%,-6%,7%,?,.
CCN(CC)c1ccc(NS(=O)(=O)c2cn(C)c(=O)n(C)c2=O)c(C)c1,21,6%,4%,1%,3%,.
NS(=O)(=O)c1ccc(CCNC(=O)c2ccc(Cn3c(=O)[nH]c4ccccc4c3=O)cc2)cc1,10,0%,-1%,-21%,0%,0%
Cn1c(-c2ccc(F)cc2)cnc1NCc1cc2c(cc1[N+](=O)[O-])OCO2,-64*,?,9%,1%,23µM*,-3%
OCc1ccccc1-c1nc(NCC2CC2)nc2ccsc12,4,?,-18%,-1%,?,.
COc1ccc(-c2ocnc2C(=O)N2CCN(C(c3ccccc3)c3ccccc3)CC2)cc1,2,?,4%,?,?,4%
COc1ccc(CN2C(=O)N(c3ccccc3)C(=O)C2c2ccccc2)cc1COc1ccc(NC(C)=O)cc1 (stereo unspecified),.,10µM*,.,.,8.9µM*,0%
CCN1C(=O)[C@H]2[C@H]3CN=C(SCC(=O)c4ccccc4)N3[C@@](C)(C(=O)OC)[C@H]2C1=O,1,?,4%,-40%,-10%,1%[56.1 µM]
C[C@@H](C(=O)NCc1c(F)cccc1Cl)N1C(=O)N2CCc3c([nH]c4ccccc34)[C@@]2(C)C1=O,-12,18µM*,-29%,?,21µM*,.
CCc1ccc(NC(=O)Nc2ccccc2OCc2cc(=O)n3ccccc3n2)cc1,.,?,0%,-1%,?,5%
COc1ccc(Cn2c(CCC(=O)Nc3ccc(C)c(C)c3)nc3cccnc32)cc1,?,13µM*!,-46%,?,21µM*,7%
CN(CCc1ccccc1)C(=O)c1ccc(NC(=O)Cc2ccc(NC(=O)C3CCCN(C(=O)CCc4ccccc4)C3)cc2)cc1 (stereo unspecified),9,13µM*,3%,-24%,10µM*,.
Cc1ccc(NC(=O)C2CCCN2S(=O)(=O)c2ccc3c(c2)CCCC(=O)N3)cc1C (stereo unspecified),.,?,-24%,?,21µM*,-5%
Cc1cccc(-c2nsc(SCC(=O)NCC3CCCO3)n2)c1 (stereo unspecified),12,-2%,-22%,26%,-25%,-1%
SMILES,IL1B secr inh,DT40 TDP1 CPT,HepG2 viability,TGFb inhibitor,DT40 TDP1 no CPT,TDP1 block
COc1ccccc1NC(=O)Cn1ncc2c1-c1ccccc1OC2,-22,15µM*,-9%,0%,?,7%
CS(=O)(=O)N1CCc2cc(C(=O)Nc3ccc(Br)cc3)ccc21,-8,-8%,-9%,-4%,-30%,.
COc1ccnc(Oc2ccc(F)cc2)c1C(=O)N/C=N/OCc1ccc(F)cc1Cl,-64*,?,-3%,-32%,?,8%
CS(C)(=O)=O,.,10%,.,.,-12%,5%
C=CCC(=O)NC1CC(C)(C)Cc2c1cnn2-c1ccc(C)cc1 (stereo unspecified),9,-3%,4%,9%,-14%,.
CCNC(=O)Nc1cc(S(=O)(=O)Nc2ccc(OC)cc2)ccc1N1CCOCC1,-14,2.3µM*,-16%,-21%,0.73µM*,1%
O=C(CC1C[C@H](C(=O)N2CCCCC2)[C@@]2(CCc3ccccc3)c3[nH]c4ccccc4c3CCN2C1=O)NCc1cccc(C(F)(F)F)c1 (stereo partly specified),?,?,-12%,-12%,16µM*,2%
O=C(Nc1nc2c(F)cccc2s1)c1ccco1,-25,-16%,-3%,-12%,-8%,.
CCOC(=O)c1cc(-c2ccccc2)n(CCCC(=O)Nc2cccc(C)c2C)c1C,.,16µM*,-4%,?,?,7%
COc1ccc(CN(Cc2ccccc2)C(=O)COC(C)=O)cc1COc1ccc(NC(C)=O)cc1,.,?,.,.,?,3%
CC(=O)c1cccc(-c2cnc3c(NC=O)cc(-c4ccccc4)cn23)c1,103,?,0%,?,21µM*,.
CCCCCn1c(NCc2ccccc2OC)nc2ccccc21,.,?,-43%,16µM*,21µM*,-2%
CS/C(N)=N/N=C/c1cc(Br)cc(Br)c1O,0,?,-65%,6.3µM*,16µM*,6%
COc1ccccc1-c1cc(-c2cc(Cl)ccc2O)n[nH]1,0,-4%,-2%,7%,-9%,4%
c1ccc(CNc2ncnc3sc4c(c23)CCC4)nc1,8,?,1%,-32%,15µM*,-1%
Cc1ccc(-c2ccc(/C=C3/NC(=O)NC3=O)o2)cc1[N+](=O)[O-],-8,?,-12%,-8%,21µM*,0%
C[C@H]1CN([C@@H](C)CO)C(=O)CCCn2nncc2CO[C@@H]1CN(C)Cc1cccc(C(=O)O)c1,-7,5%,1%,2%,18%,.
